According to the supplement of paper PMC10849652:
Targets with a hit are over-represented here; the source holds about 7,900 in all. About 0.6% of all pairs of compound and target were hits.

The targets below were run with CN1CC[C@H](c2c(O)cc(O)c3c(=O)cc(-c4ccccc4Cl)oc23)[C@H](O)C1 [alvocidib] (assay: log2 fold change, soluble protein after heating vs DMSO (PISA); higher = thermal stabilisation; K562 cells, 10 uM, 30 min; active = over 0.2 and 3.5 SD of the protein, either way, in both replicates (recomputed)).
Outline: (§1)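 K562 cells at 2×10^6 cells/mL were exposed to 10 μM compound for 30 min, then aliquots were heated for 3 min across 48°C-58°C, pooled, and extracted in PBS containing 0.5% NP-40 at 4°C. The supernatant after 21,000xg for 90 min was taken as soluble protein and measured by TMTpro 16plex LC-MS/MS with channel sums equalised. Thermal stability is reported relative to control samples, with values from duplicates. Fold changes are given on a log2 scale.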

Sequence of UniProt O75323 (O75323 whole entry, looked up): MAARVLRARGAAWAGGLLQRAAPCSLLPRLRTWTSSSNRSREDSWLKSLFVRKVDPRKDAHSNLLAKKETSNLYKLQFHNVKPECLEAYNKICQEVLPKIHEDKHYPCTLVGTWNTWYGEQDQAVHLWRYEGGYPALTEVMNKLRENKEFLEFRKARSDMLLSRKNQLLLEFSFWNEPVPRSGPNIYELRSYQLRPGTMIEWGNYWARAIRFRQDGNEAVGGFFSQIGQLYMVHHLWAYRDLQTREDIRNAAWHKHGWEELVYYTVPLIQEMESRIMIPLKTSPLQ
Sequence of UniProt Q12986 (Q12986 whole entry, looked up): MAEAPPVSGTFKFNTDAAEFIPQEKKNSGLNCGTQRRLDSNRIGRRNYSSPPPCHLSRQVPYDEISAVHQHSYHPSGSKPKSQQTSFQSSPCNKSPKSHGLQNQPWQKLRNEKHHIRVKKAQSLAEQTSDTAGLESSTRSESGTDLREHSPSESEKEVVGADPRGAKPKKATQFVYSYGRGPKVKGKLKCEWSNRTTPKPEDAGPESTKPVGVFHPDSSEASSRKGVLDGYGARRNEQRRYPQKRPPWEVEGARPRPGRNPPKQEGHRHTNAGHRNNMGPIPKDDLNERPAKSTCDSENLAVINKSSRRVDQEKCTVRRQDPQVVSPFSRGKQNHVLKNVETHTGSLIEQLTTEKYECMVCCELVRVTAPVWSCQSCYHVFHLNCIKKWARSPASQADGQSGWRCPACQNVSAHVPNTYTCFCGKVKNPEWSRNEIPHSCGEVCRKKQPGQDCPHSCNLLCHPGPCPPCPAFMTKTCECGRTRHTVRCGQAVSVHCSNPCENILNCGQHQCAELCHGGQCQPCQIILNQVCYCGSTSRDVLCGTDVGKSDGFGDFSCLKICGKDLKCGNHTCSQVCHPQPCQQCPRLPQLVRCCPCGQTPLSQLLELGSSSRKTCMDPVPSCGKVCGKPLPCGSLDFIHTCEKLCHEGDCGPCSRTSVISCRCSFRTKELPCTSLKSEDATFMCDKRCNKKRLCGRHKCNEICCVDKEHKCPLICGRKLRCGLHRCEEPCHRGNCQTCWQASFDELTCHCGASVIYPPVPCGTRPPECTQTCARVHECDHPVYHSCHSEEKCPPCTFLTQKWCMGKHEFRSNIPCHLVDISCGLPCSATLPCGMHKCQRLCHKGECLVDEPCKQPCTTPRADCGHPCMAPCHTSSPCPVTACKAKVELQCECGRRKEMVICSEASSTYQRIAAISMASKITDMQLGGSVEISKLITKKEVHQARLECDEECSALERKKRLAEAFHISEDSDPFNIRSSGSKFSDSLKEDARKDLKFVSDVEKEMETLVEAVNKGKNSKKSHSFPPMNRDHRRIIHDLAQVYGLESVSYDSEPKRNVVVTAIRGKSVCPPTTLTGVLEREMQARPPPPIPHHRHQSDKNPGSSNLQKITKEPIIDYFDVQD
Sequence of UniProt Q8WX92 (Q8WX92 whole entry, looked up): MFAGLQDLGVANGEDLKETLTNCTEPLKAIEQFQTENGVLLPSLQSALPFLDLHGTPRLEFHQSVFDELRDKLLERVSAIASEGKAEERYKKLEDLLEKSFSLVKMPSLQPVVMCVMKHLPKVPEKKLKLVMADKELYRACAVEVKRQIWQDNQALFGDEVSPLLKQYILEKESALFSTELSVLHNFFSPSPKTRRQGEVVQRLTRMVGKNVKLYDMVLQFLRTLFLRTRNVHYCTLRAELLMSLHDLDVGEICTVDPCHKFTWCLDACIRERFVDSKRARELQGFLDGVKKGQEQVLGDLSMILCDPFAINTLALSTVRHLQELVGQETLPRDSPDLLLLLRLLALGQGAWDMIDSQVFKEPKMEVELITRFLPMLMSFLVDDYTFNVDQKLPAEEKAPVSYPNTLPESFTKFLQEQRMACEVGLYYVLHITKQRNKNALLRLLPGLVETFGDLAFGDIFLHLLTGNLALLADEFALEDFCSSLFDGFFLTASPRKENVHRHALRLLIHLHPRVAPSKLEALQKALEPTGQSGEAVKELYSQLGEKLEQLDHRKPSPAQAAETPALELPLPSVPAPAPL
Sequence of UniProt Q9NRP0 (Q9NRP0 whole entry, looked up): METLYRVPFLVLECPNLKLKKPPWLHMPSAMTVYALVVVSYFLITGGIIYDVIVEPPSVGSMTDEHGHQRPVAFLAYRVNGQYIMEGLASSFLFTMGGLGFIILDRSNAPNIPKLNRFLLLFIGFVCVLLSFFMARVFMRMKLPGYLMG
Sequence of UniProt Q12968 (Q12968 whole entry, looked up): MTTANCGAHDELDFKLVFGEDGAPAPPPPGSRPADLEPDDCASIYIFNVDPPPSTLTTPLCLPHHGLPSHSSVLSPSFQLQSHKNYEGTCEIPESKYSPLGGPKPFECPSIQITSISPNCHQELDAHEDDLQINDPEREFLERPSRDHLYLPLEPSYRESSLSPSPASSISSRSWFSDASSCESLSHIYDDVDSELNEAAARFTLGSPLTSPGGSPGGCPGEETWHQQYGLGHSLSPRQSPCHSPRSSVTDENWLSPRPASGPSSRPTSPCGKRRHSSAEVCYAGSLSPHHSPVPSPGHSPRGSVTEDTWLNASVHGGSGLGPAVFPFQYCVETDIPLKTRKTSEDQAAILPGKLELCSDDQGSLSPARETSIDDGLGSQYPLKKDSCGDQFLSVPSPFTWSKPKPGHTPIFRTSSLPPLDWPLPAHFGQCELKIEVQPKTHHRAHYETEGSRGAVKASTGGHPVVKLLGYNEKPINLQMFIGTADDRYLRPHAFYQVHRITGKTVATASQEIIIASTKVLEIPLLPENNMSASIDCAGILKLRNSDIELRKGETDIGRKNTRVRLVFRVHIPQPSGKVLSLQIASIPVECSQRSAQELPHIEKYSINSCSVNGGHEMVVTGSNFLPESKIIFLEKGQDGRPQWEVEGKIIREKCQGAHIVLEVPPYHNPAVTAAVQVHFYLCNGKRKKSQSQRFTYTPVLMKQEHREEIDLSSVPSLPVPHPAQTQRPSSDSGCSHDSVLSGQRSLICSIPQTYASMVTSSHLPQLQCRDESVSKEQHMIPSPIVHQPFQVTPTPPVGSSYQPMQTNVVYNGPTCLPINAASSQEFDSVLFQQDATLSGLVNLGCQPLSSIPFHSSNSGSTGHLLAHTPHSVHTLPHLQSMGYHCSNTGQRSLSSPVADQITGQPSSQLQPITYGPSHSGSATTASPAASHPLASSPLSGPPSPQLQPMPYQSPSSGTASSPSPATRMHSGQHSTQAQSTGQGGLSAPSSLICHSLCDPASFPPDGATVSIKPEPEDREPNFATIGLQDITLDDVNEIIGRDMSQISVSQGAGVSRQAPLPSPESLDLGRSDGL
Sequence of UniProt P68402 (P68402 whole entry, looked up): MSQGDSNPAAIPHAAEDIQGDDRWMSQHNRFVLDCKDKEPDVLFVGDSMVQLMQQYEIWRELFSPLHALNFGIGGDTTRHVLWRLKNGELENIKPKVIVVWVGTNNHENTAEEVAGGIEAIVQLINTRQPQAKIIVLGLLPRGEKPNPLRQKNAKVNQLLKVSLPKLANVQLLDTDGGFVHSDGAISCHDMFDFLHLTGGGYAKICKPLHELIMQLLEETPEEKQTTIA
Sequence of UniProt Q9H8H0 (Q9H8H0 whole entry, looked up): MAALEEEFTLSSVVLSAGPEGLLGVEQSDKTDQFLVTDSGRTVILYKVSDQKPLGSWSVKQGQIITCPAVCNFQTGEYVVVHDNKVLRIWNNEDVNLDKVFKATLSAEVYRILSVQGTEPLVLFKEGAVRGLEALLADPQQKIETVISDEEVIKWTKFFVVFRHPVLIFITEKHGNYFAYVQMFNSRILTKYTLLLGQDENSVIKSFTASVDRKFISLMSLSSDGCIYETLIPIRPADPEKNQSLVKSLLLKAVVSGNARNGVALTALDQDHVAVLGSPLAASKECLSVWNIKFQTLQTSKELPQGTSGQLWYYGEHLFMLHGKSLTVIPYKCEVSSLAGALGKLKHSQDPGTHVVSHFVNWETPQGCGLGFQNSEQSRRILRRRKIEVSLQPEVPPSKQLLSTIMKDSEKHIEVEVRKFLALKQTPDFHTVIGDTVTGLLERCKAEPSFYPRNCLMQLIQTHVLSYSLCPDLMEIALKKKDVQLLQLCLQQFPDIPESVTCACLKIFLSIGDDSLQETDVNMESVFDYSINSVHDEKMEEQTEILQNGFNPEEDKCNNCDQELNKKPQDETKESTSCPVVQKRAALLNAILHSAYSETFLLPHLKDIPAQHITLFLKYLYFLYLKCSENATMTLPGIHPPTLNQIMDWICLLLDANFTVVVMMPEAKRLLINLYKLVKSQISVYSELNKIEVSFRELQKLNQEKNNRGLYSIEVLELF
Sequence of UniProt P49914 (P49914 whole entry, looked up): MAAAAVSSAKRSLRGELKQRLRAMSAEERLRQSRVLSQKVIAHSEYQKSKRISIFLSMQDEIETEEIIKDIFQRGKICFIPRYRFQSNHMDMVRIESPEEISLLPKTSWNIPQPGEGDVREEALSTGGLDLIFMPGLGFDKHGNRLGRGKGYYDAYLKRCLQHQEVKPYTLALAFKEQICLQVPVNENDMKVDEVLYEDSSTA
Sequence of UniProt Q9HAN9 (Q9HAN9 whole entry, looked up): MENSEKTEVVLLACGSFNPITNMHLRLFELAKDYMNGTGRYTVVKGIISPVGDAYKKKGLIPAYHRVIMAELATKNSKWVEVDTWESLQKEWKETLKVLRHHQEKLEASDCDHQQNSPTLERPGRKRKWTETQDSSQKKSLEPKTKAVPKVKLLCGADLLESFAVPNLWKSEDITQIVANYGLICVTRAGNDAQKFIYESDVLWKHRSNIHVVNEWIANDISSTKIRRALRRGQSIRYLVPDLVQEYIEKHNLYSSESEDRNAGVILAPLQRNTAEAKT
Sequence of UniProt Q9UI09 (Q9UI09 whole entry, looked up): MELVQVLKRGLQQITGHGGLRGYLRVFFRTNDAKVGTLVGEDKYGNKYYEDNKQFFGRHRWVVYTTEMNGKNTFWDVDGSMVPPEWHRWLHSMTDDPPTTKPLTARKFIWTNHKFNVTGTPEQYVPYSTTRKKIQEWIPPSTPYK
Sequence of UniProt O14950 (O14950 whole entry, looked up): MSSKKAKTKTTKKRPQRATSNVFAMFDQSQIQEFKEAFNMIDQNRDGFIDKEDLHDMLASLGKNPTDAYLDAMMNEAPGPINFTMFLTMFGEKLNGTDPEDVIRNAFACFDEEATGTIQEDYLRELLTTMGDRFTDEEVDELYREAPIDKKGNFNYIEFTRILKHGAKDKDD

log2 fold change, inactive:
NELFB isoform 2 (UniProt Q8WX92) -0.199
MRPL50 (UniProt Q8N5N7) 0.066
MRPL46 (UniProt Q9H2W6) 0.016
NOP56 (UniProt O00567) 0.104
MTHFS (UniProt P49914) -0.078
MKNK1 (UniProt Q9BUB5) -0.06
NMNAT1 (UniProt Q9HAN9) 0.158
MT-ATP6 (UniProt P00846) -0.058
NFATC3 (UniProt Q12968) -0.148
NELFA (UniProt Q9H3P2) -0.193
OSTM1 (UniProt Q86WC4) 0.001
NDUFS8 (UniProt O00217) -0.081
MITD1 (UniProt Q8WV92) -0.005
NFX1 (UniProt Q12986) 0.08
NBN (UniProt O60934) -0.197
NDUFS7 (UniProt O75251) -0.011
NA, A0A096LPI6 -0.02
NSMCE2 (UniProt Q96MF7) -0.004
NIPSNAP2 (UniProt O75323) 0.031
MRPS10 (UniProt P82664) -0.007
NNT (UniProt Q13423) -0.024
NEU1 (UniProt Q99519) -0.033
NOL11 (UniProt Q9H8H0) 0.089
MRPS25 (UniProt P82663) -0.039
MRPS5 (UniProt P82675) -0.042
NMT2 (UniProt O60551) -0.021
NEDD4L (UniProt Q96PU5) -0.121
NR2C2 isoform 2 (UniProt P49116) 0.077
P4HA2 (UniProt O15460) 0.004
OSTC (UniProt Q9NRP0) -0.048
NFATC2 (UniProt Q13469) -0.199
PAFAH1B2 (UniProt P68402) 0.031
NA, A0A0B4J2A0 -0.058
OXSM (UniProt Q9NWU1) -0.046
NDUFA12 (UniProt Q9UI09) -0.094
NOP58 (UniProt Q9Y2X3) 0.075
MSTO1 (UniProt Q9BUK6) -0.001
MRPS27 isoform 2 (UniProt Q92552) -0.078
MYL12B (UniProt O14950) -0.14

These targets were tested with CN1CCc2c(c3ccccc3n2Cc2ccc(C(=O)NO)cc2)C1 [Tubastatin A] in the same assay as above.
Outline: as §1

log2 fold change, inactive:
NELFB isoform 2 (UniProt Q8WX92) 0.04
MRPL50 (UniProt Q8N5N7) 0.133
MRPL46 (UniProt Q9H2W6) 0.037
NOP56 (UniProt O00567) -0.01
MTHFS (UniProt P49914) 0.043
MKNK1 (UniProt Q9BUB5) 0.037
NMNAT1 (UniProt Q9HAN9) 0.07
MT-ATP6 (UniProt P00846) 0.122
NFATC3 (UniProt Q12968) 0.058
NELFA (UniProt Q9H3P2) 0.216
OSTM1 (UniProt Q86WC4) 0.031
NDUFS8 (UniProt O00217) -0.04
MITD1 (UniProt Q8WV92) 0.161
NFX1 (UniProt Q12986) -0.001
NBN (UniProt O60934) 0.191
NDUFS7 (UniProt O75251) -0.001
NA, A0A096LPI6 -0.037
NSMCE2 (UniProt Q96MF7) 0
NIPSNAP2 (UniProt O75323) -0.019
MRPS10 (UniProt P82664) 0.035
NNT (UniProt Q13423) -0.01
NEU1 (UniProt Q99519) 0.028
NOL11 (UniProt Q9H8H0) -0.08
MRPS25 (UniProt P82663) 0.084
MRPS5 (UniProt P82675) -0.009
NMT2 (UniProt O60551) 0.008
NEDD4L (UniProt Q96PU5) 0.057
NR2C2 isoform 2 (UniProt P49116) -0.013
P4HA2 (UniProt O15460) 0.098
OSTC (UniProt Q9NRP0) -0.174
NFATC2 (UniProt Q13469) 0.118
PAFAH1B2 (UniProt P68402) -0.058
NA, A0A0B4J2A0 -0.058
OXSM (UniProt Q9NWU1) -0.01
NDUFA12 (UniProt Q9UI09) 0
NOP58 (UniProt Q9Y2X3) 0.014
MSTO1 (UniProt Q9BUK6) 0.023
MRPS27 isoform 2 (UniProt Q92552) 0.06
MYL12B (UniProt O14950) 0.019
